Screens deposited in PubChem BioAssay by several laboratories.
In the library only some 4.1% were active in any assay of this set; here they are far more common.
PolyA inhibitor = polyadenylation inhibitors in yeast reporter cells, primary screen, luminescence, S. cerevisiae; S. cerevisiae SKY197-pL101 polyadenylation reporter, beta-gal luminescence; efflux-impaired pdr1/pdr3 knockout yeast; score 100 = 6 SD above DMSO; activity score, % at 12 µM; 300,000 tested, 0.02% active;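 active = lowest replicate activity score at least 50, where 100 means six control SD above control mean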;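 note: yeast exposed to compound for 9 h at 30 °C; higher score means more reporter readthrough which indicates perturbed polyadenylation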
DAX1 inh-1 = DAX1 (NR0B1) inhibitors, primary screen, cell-based, HEK293, Gal4-DAX1, luciferase luminescence. Nuclear receptor subfamily 0 group B member 1 (Homo sapiens), P51843. HEK293 Gal4-DAX1 luciferase reporter. inhibition, % at 6.75 µM. 340,000 tested, 0.99% active. AID 504766, 2011;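 active = inhibition above the mean over all tested compounds plus 3 SD, cut at about 4.2% in these data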;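 note: inhibition shows as a rise in luminescence from relieved DAX1 repression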
Target sequence (P51843 207-470 limits assumed): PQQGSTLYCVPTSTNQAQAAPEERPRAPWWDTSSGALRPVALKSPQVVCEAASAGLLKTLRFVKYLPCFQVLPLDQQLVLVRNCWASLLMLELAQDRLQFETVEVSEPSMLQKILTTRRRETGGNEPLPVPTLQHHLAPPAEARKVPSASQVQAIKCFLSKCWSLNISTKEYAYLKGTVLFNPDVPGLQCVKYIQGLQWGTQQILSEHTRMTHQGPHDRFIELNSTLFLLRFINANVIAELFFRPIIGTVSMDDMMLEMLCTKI
hgDAF-12 ag = H. glycines DAF-12 receptor agonists, primary screen, cell-based, luminescence, HEK293, GAL4 fusion, UAS-luciferase | Nuclear hormone receptor DAF-12 (Heterodera glycines), GAL4 fusion | 370,000 tested, 1.8% active | HEK293 GAL4-hgDAF12 UAS-luciferase reporter, agonist luminescence; normalized to butyrate control | AID 687014, 2013 | activation, % at 6.8 µM;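 active = activation above a cutoff set at the mean of all screened compounds plus 3 SD, cut at about 10% in these data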
ssDAF12 agonist = S. stercoralis DAF-12 nuclear receptor activators, primary screen, cell-based, luminescence, HEK293, GRIP1 co-expression, lit1-tk-luc | Nuclear hormone receptor DAF-12 (Strongyloides stercoralis) | HEK293 ssDAF-12/GRIP1 lit1-tk-luc reporter; % of 3 µM dafachronic acid response | activation, % at 6.8 µM | 370,000 tested, 1% active;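 active = activation above the mean over all tested compounds plus 3 SD, cut at about 0.9% in these data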
DAX1 inh-2 = DAX1 (NR0B1) inhibitors on StAR promoter, primary screen, cell-based, luminescence, SF-1 (NR5A1), full-length DAX-1 | HEK293T StAR-luciferase reporter, SF-1/DAX-1 repression relief | inhibition, % at 6.8 µM | 370,000 tested, 1.1% active | AID 652010, 2013;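 active = inhibition above the mean over all tested compounds plus 3 SD, cut at about 3.6% in these data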;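 note: higher inhibition means more luminescence from relief of DAX-1 repression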
hcDAF12 agonist = H. contortus DAF-12 nuclear receptor activators, primary screen, cell-based, luminescence, HEK293, lit1-tk-luc reporter; HEK293 hcDAF-12 lit1-tk-luc reporter; 0% DMSO, 100% Δ7-dafachronic acid; activation, % at 6.8 µM; 370,000 tested, 1.4% active;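 active = activation above the mean of all tested compounds plus 3 SD, cut at about 5.5% in these data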
Of the large screens only hits and unclear results are named; the others gave an inactive call.

Clc1ccc(-c2cn(-c3nc4ccccc4s3)nn2)cc1	hcDAF12 agonist 5.7 (no result: PolyA inhibitor, DAX1 inh-1)
Cc1ccccc1NC(=O)c1cnn(-c2ccccc2)c1C	hgDAF-12 ag 12
COc1ccccc1OCCSc1nnnn1-c1ccc(C)cc1	none
COC(=O)[C@@H](Cc1ccccc1)N[C@H](/C=C/c1ccccc1)[C@@H](O)Cc1ccccc1	none (no result: PolyA inhibitor, DAX1 inh-1)
Cc1cc(C(=O)Nc2ccccc2)c2ccccc2n1	none
Cc1nn(-c2cccc(Cl)c2)c2nc(-c3ccco3)cc(C(=O)O)c12	none
O=S(=O)(c1ccc(OC(F)(F)F)cc1)N1CCCC(N2CCOCC2)C1 (stereo not given)	DAX1 inh-1 4.6
CCC(=O)Nc1ccc(F)c(Cl)c1	none
CSCCC(NC(=O)c1ccco1)C(=O)N1CCN(c2ccccc2O)CC1 (stereo not given)	none (no result: PolyA inhibitor)
O=C(Cc1ccccc1)Nc1nc2ccccc2[nH]1	none
Cc1ccc(NC(=O)Cc2cccc(OC(F)F)c2)c(S(=O)(=O)N2CCOCC2)c1	none (no result: PolyA inhibitor, DAX1 inh-1)
C#CCCN([C@H](C(=O)OC)C(C)C)S(=O)(=O)c1ccccc1Br	none (no result: PolyA inhibitor, DAX1 inh-1)
Cc1cc(NC(=O)CSc2nnc(-c3ccncc3)n2C)n(-c2ccccc2)n1	DAX1 inh-1 6.0
Cc1ccc(-n2c(C)cc(C(=O)CSc3nnnn3C)c2C)cc1	hgDAF-12 ag 12
O=S(=O)(c1c(Cl)sc(Cl)c1Br)N1CCCC1	ssDAF12 agonist 1.5
COc1cccc(CNC(=O)CNC(=O)N2CC(=O)Nc3ccccc32)c1	DAX1 inh-2 3.7
Cn1nc(C(=O)Nc2ccc3c(c2)OCO3)c2ccccc2c1=O	ssDAF12 agonist 2.4
O=C(CCN1C(=O)/C(=C/c2ccc(F)cc2)SC1=S)NNC(=O)c1cccnc1	DAX1 inh-1 4.3
COc1ccc(-n2c(SCc3ccc([N+](=O)[O-])cc3)nnc2-c2ccco2)cc1	none (no result: PolyA inhibitor, DAX1 inh-1)
CCN1C[C@@H]2[C@@H]3C(=O)N(Cc4ccccc4)C(=O)[C@@H]3[C@](CC)(C1=O)N2C(=O)c1ccc(Cl)cc1	none (no result: PolyA inhibitor, DAX1 inh-1)
COc1ccc(S[C@]2(C(=O)N(C)C)CC(=O)N(S(=O)(=O)c3ccc(F)cc3)[C@@H]2c2ccc(OC)cc2)cc1	none (no result: PolyA inhibitor, DAX1 inh-1)
CCN(CC)C(=O)CC[C@H]1CC[C@]2(CCCN(C(=O)c3ccco3)C2)O1	none (no result: PolyA inhibitor, DAX1 inh-1)
CC(C)(C)NC(=O)COc1coc(CN2CCN(Cc3ccccc3)CC2)cc1=O	none
CCOc1ccc(N(CC(=O)Nc2ccc(C)c(C)c2)S(C)(=O)=O)cc1	DAX1 inh-1 8.9
COC(=O)C1CN(Cc2ccc(OC)cc2)CCS(=O)(=O)N1Cc1ccc(Cl)cc1 (stereo not given)	none (no result: PolyA inhibitor, DAX1 inh-1)
Cc1ccsc1/C=N/Nc1ncnc2nc[nH]c12	DAX1 inh-1 4.6
CN(C(=O)c1ccco1)c1nnc(-c2ccc(F)cc2)s1	none
CCN1CCCC1CNC(=O)Cn1cc2c(n1)CCC(C)C2 (stereo not given)	DAX1 inh-1 4.5
COc1cc(OC)cc(C(=O)Oc2ccc(/C=N/Nc3nc4ccccc4s3)cc2OC)c1	none
CCCCN1CC(COCc2ccccc2)Oc2cccc(OCCN3C(=O)[C@@H]4[C@H](C3=O)C3C=C[C@H]4C3)c2S1(=O)=O (stereo not given in full)	none (no result: PolyA inhibitor)
COc1ccccc1C(=O)Nc1nnc(-c2ccc3c(c2)CCCC3)o1	none
Cc1ccsc1/C=N/Nc1ccc(C(=O)O)cc1	hcDAF12 agonist 6.4
Cn1c(-c2nnn(-c3ccc(F)cc3)n2)cc2ccccc21	hcDAF12 agonist 12.3 (no result: DAX1 inh-1)
O=C(NNC(=S)Nc1ccccc1)Nc1ccccc1	none
CCn1ncc(Br)c1C(=O)Nc1c(C)nn(Cc2c(F)c(F)c(F)c(F)c2F)c1C	none (no result: PolyA inhibitor)
O=C(Nc1nc(-c2ccc3c(c2)OCO3)cs1)C1CC1	PolyA inhibitor inconclusive, hgDAF-12 ag 11.1
COc1ccc(-c2coc3cc(O[C@@H]4O[C@H](CO)[C@@H](O)[C@H](O)[C@H]4O)ccc3c2=O)cc1	none (no result: PolyA inhibitor)
Clc1ccc(C2Nc3ccccc3-n3cccc32)cc1 (stereo not given)	ssDAF12 agonist 1.1
O=C(NCCc1c[nH]c2ccccc12)c1cccc(S(=O)(=O)Nc2ccccc2Cl)c1	ssDAF12 agonist 1.1, hcDAF12 agonist 6.0
Cc1cc(NC(=O)c2cc(-c3cccc(OCC(C)C)c3)nc3ccccc23)no1	none
NC(Cc1ccc2nsnc2c1)C(=O)O (stereo not given)	ssDAF12 agonist 2.9
COC(=O)CN1CCN(C(=O)c2csc(-c3ccccc3)n2)CC1	none (no result: PolyA inhibitor, DAX1 inh-1)
COc1ccc(C(c2c[nH]c3ccccc23)c2c[nH]c3ccccc23)cc1O	ssDAF12 agonist 2.8
CCOC(=O)C1=CCN(S(=O)(=O)c2ccc(Cl)cc2)C1c1cccc(F)c1 (stereo not given)	none (no result: PolyA inhibitor, DAX1 inh-1)
CCN(CCCn1c(=S)[nH]c2ccc(N3CCOCC3)cc2c1=O)c1ccccc1	none
Cc1ccc(-c2nc3ncccn3c2Nc2ccc3c(c2)OCO3)o1	none
O=C(O)Cc1sc(Nc2cccc3ccccc23)nc1-c1ccccc1	DAX1 inh-2 4.3 (no result: PolyA inhibitor)
COc1ccccc1C=NN=C1c2ccccc2-c2ccccc21	none (no result: PolyA inhibitor)
Cc1ccc(-n2nc3ccc(N)cc3n2)cc1Cl	hcDAF12 agonist 6.2
Cc1nc2ccc(C(=O)N3CCN(C(=O)OCc4ccccc4)CC3)cc2n1C1CCCC1	none (no result: PolyA inhibitor, DAX1 inh-1)
COC(=O)c1c(-c2ccc(F)cc2)csc1NC(=O)C1CCCO1 (stereo not given)	hgDAF-12 ag 12
Cc1cccc(NC(=O)CSc2nnc(-c3ccncc3)n2C)c1	hgDAF-12 ag 12
Cc1ccc(Cn2cc(CN3[C@H](CC(C)C)COc4cc(Br)ccc4S3(=O)=O)nn2)cc1	none (no result: PolyA inhibitor, DAX1 inh-1)
O=[N+]([O-])c1ccc(Nc2nc(N3CCOCC3)nc(N3CCOCC3)n2)cc1	ssDAF12 agonist 1.1
Cc1cc(C)nc(NC(=O)Nc2ccc3c(c2)OCO3)c1	hgDAF-12 ag 11
CS(=O)(=O)Nc1ccc(-c2cncc3nccn23)cc1	none (no result: PolyA inhibitor, DAX1 inh-1)
